Drawing on ChEMBL document CHEMBL1961873, “Compounds: GSK PKIS; Assays: Nanosyn kinase panel” (2012), this text covers inhibition for seven compounds.

The inhibition is the drop in the measured response relative to a control, in per cent.

For test [1], the target named is T1, Ephrin type-B receptor 2 (Homo sapiens) (UniProt P29323).
T1 sequence (whole entry): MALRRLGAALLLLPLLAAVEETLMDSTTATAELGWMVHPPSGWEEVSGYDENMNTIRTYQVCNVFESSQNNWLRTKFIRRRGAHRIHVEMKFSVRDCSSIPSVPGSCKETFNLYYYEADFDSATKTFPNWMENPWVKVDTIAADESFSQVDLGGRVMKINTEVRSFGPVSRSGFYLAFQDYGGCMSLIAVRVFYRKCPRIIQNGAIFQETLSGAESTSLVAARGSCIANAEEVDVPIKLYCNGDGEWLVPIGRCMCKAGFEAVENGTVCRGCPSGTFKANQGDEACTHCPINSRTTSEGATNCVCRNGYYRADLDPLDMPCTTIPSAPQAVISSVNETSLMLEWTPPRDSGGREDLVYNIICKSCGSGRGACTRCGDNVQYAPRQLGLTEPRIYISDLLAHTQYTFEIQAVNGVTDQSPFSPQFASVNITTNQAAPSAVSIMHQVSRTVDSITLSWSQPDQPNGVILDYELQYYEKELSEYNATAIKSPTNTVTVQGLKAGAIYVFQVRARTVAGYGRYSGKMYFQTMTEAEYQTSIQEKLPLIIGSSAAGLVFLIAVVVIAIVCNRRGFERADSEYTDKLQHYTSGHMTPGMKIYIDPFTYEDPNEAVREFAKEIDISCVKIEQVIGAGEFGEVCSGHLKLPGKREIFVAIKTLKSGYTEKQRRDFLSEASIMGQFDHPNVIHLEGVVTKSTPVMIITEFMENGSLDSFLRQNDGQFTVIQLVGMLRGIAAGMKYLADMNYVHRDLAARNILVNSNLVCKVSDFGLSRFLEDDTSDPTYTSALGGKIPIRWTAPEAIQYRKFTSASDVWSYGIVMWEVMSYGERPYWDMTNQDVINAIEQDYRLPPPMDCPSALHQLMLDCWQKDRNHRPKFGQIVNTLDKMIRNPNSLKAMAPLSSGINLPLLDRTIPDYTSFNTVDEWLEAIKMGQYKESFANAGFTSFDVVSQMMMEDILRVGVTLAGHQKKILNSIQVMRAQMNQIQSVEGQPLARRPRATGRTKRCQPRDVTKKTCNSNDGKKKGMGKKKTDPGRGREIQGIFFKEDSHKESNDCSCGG
Conditions: at 1 µM.

The target of test [2] is T2, Ephrin type-B receptor 3 (Homo sapiens) (UniProt P54753).
T2 sequence (whole entry): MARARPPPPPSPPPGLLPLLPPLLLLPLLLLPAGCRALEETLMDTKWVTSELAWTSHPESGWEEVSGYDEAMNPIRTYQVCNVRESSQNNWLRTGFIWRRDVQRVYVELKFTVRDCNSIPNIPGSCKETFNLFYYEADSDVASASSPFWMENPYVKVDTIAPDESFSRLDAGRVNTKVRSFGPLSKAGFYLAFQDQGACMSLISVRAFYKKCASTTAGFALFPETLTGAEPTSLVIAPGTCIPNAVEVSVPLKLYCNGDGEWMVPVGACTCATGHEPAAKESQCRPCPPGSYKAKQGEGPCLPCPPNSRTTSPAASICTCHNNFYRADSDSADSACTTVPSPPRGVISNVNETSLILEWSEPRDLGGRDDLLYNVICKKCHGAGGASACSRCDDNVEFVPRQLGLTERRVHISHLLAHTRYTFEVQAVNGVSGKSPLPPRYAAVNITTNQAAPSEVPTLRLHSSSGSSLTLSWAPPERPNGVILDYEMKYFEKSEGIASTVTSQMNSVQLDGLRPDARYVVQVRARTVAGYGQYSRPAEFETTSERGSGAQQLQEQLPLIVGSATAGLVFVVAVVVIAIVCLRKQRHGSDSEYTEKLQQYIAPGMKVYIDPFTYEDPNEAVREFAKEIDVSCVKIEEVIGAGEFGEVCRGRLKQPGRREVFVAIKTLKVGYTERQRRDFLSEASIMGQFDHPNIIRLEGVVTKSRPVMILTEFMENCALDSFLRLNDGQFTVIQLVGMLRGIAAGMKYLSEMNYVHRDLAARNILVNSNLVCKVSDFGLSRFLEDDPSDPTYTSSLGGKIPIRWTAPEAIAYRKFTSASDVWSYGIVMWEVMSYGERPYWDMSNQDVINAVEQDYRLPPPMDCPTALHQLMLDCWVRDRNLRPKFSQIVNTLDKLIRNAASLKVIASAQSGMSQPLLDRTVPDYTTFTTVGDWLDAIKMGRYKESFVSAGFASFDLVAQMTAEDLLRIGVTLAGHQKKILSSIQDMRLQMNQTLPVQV
The note with it: at 0.1 µM.

Test [3] addresses T2, Ephrin type-B receptor 3 (Homo sapiens). The note with it: at 1 µM.
For test [4], the target named is T3, Ephrin type-B receptor 4 (Homo sapiens) (UniProt P54760).
T3 sequence (whole entry): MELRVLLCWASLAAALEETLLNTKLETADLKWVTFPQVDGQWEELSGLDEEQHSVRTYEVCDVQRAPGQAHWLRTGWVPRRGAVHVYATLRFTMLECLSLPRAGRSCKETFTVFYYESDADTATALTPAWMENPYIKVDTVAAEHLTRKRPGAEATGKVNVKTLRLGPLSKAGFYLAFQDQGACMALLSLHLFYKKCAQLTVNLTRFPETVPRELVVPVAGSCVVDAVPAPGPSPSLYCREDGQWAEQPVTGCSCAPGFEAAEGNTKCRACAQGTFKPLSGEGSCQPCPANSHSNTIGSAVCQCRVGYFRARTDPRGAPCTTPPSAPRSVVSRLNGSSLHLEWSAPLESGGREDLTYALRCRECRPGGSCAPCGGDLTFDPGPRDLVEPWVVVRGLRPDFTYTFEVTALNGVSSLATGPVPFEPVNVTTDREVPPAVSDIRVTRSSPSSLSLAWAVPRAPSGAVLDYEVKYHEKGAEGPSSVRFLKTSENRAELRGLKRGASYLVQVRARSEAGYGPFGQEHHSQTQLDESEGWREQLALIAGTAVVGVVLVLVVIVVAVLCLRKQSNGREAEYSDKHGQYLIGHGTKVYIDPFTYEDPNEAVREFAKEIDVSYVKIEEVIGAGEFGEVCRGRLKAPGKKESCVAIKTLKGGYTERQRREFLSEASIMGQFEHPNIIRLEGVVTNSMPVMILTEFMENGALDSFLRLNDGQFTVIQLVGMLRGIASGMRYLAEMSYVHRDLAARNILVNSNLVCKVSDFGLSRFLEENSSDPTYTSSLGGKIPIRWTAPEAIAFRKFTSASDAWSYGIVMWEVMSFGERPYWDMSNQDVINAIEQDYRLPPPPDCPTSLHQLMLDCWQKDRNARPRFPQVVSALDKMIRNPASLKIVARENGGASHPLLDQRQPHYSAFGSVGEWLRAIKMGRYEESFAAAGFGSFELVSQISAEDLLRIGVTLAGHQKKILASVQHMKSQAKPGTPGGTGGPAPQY
The note with it: at 0.1 µM.

In test [5] the target is T3, Ephrin type-B receptor 4 (Homo sapiens). Conditions: at 1 µM.
The target of test [6] is Receptor tyrosine-protein kinase erbB-2 (Homo sapiens) (UniProt P04626). Conditions: at 0.1 µM.
The target is the same in test [7]. The note with it: at 1 µM.
Test [8] concerns the target Receptor tyrosine-protein kinase erbB-4 (Homo sapiens) (UniProt Q15303). Conditions: at 0.1 µM.
Test [9] shares this target. Conditions: at 1 µM.
Test [10] has as its target Tyrosine-protein kinase Fer (Homo sapiens) (UniProt P16591). Conditions: at 0.1 µM.
For test [11] the target is unchanged. Conditions: at 1 µM.
Test [12] concerns the target Tyrosine-protein kinase Fes/Fps (Homo sapiens) (UniProt P07332). Conditions: at 0.1 µM.
Test [13] has the same target. Conditions: at 1 µM.
Test [14] concerns the target Fibroblast growth factor receptor 1 (Homo sapiens) (UniProt P11362). The note with it: at 0.1 µM.
Test [15] shares this target. Conditions: at 1 µM.
The target in test [16] is Fibroblast growth factor receptor 2 (Homo sapiens) (UniProt P21802). The note with it: at 0.1 µM.
Test [17] has the same target. The note with it: at 1 µM.
Test [18] deals with Fibroblast growth factor receptor 3 (Homo sapiens) (UniProt P22607). The note with it: at 0.1 µM.
For test [19] the target is unchanged. The note with it: at 1 µM.
In test [20] the target is Fibroblast growth factor receptor 4 (Homo sapiens) (UniProt P22455). The note with it: at 0.1 µM.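 Further: values are mean percent inhibition of FGFR4.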
Chain of Fibroblast growth factor receptor 4 (Homo sapiens) (P22455 22-802 limits assumed): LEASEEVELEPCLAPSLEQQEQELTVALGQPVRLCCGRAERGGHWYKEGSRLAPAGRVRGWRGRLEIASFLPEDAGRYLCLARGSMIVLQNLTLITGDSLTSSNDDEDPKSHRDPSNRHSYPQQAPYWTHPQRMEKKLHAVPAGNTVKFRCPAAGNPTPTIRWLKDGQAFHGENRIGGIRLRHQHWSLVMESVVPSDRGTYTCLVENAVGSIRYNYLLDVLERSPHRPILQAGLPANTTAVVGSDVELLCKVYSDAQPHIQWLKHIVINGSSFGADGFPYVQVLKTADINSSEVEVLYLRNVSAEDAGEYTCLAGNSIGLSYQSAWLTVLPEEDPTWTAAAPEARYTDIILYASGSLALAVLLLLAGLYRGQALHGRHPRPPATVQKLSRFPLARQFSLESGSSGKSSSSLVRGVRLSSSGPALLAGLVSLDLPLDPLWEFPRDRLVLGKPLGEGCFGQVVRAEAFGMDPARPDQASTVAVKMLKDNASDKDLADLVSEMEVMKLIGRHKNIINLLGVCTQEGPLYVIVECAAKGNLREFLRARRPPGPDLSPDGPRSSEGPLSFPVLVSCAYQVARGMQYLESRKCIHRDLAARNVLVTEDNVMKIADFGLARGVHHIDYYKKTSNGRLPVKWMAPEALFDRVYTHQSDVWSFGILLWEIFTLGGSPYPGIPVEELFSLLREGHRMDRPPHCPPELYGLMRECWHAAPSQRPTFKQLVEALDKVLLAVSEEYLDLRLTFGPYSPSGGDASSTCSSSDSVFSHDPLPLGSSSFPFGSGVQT

Chain of Fibroblast growth factor receptor 2 (Homo sapiens) (P21802 22-821 limits assumed): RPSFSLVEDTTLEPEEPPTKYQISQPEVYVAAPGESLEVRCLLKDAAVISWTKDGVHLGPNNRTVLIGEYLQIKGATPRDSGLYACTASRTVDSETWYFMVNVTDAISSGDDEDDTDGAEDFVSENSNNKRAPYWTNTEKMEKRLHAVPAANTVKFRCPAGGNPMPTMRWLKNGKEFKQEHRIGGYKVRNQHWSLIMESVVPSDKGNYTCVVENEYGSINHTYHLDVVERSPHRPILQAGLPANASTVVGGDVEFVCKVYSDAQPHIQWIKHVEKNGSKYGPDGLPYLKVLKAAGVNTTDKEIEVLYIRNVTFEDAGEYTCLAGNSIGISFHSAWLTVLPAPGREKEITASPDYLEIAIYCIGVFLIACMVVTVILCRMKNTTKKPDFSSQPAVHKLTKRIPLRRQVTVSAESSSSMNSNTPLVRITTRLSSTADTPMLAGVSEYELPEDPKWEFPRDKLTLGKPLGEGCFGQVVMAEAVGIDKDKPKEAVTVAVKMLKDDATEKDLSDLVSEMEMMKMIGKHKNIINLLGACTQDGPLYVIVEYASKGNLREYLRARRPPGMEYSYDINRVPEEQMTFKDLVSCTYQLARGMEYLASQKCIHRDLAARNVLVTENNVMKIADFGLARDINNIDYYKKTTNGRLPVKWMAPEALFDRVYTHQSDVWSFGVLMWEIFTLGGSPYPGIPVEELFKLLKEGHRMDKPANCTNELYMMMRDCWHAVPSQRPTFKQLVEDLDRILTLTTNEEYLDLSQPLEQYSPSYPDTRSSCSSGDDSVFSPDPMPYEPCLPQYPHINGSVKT
Chain of Fibroblast growth factor receptor 1 (Homo sapiens) (P11362 22-822 limits assumed): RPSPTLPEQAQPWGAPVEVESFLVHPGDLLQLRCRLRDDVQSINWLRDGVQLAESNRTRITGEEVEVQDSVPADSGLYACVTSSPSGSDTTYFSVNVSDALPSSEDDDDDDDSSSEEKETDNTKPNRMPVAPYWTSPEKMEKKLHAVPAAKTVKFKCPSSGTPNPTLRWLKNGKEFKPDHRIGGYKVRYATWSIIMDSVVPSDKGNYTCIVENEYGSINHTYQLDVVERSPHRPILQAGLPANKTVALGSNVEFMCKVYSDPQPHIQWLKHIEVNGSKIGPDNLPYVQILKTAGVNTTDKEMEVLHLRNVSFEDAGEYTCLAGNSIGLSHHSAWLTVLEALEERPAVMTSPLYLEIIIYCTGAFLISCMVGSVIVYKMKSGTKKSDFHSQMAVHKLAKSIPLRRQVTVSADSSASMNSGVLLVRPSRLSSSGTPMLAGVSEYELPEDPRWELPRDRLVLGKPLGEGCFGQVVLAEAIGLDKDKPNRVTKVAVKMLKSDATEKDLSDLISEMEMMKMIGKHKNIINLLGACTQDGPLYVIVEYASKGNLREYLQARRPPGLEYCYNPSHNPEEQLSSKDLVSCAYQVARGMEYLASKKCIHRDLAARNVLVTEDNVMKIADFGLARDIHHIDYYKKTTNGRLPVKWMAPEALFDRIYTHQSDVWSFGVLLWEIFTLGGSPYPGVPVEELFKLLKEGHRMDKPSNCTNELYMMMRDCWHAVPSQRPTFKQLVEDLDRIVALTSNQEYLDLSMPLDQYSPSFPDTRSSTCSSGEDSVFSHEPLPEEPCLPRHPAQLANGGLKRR
Chain of Receptor tyrosine-protein kinase erbB-4 (Homo sapiens) (Q15303 whole entry): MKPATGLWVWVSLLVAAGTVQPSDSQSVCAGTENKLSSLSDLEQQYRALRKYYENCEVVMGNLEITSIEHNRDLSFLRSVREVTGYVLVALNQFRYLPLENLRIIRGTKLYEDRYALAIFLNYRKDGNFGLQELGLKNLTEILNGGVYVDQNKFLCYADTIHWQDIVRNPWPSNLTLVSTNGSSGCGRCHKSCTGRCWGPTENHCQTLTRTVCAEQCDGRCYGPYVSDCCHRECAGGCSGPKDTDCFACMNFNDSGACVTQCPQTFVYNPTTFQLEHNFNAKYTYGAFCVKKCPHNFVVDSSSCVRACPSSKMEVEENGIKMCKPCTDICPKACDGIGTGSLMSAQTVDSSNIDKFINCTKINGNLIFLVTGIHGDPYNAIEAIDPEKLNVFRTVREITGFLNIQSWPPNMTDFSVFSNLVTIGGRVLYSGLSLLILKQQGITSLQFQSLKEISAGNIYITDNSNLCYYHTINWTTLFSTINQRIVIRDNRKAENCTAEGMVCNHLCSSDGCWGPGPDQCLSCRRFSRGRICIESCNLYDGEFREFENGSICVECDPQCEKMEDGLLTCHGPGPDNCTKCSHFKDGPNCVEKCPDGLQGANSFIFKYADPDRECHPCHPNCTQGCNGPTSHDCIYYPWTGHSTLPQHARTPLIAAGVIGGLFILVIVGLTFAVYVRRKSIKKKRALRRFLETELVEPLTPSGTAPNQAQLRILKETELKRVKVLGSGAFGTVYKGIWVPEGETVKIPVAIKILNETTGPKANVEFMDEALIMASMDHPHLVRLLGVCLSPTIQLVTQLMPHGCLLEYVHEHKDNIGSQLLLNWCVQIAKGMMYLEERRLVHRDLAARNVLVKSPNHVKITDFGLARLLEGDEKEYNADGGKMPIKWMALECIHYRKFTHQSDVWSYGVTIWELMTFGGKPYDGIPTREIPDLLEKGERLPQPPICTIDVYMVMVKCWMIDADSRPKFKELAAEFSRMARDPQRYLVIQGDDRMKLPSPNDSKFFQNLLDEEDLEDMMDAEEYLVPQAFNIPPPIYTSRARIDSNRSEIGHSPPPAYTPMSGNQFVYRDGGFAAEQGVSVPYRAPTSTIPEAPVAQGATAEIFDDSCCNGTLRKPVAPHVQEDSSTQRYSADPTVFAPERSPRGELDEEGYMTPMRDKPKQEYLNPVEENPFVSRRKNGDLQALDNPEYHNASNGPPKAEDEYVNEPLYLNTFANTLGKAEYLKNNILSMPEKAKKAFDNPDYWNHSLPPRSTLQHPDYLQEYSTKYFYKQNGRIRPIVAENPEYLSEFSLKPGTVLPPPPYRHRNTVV
Chain of Fibroblast growth factor receptor 3 (Homo sapiens) (P22607 23-806 limits assumed): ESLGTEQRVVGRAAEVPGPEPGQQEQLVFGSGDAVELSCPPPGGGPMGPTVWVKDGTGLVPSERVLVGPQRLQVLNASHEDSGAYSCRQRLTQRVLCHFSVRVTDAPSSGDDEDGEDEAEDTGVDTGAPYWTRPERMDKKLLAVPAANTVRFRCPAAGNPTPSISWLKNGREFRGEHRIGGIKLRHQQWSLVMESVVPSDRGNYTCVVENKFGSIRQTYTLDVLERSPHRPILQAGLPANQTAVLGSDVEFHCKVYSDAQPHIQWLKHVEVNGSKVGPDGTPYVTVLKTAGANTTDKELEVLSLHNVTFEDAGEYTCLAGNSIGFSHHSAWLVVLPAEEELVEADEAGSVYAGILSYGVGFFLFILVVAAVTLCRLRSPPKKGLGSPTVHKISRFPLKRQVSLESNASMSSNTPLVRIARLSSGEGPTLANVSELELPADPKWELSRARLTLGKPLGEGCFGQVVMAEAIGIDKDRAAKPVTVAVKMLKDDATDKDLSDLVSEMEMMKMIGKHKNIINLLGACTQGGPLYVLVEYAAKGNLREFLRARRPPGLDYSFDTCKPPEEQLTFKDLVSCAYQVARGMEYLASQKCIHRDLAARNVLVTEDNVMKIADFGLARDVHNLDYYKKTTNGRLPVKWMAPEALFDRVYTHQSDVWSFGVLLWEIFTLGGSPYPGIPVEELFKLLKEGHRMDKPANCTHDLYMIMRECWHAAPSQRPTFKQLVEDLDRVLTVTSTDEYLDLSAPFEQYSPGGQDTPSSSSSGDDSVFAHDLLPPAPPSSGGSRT

Take `c1cnn2ncc(-c3ccnc(Nc4ccc5c(c4)OCCO5)n3)c2c1`: the inhibition in test [1] is 29.4%; in test [2] it was 3.36%; in test [3] it was 6.8%; in test [4], 3.69%; in [5], 12.5%; in [6], 1.94%. Moreover, the inhibition stood at 2.67% in test [7]; 8.29% in test [8]; 12.4% in test [9]; 10.7% in test [10]; 43.7% in test [11]; 10.5% in [12]. Further, the inhibition in test [13] worked out at 48%; in test [14], 5.77%; in [15], 5.22%; in test [16], 6.35%; in test [17], 15.9%; in test [18] it was 6.39%. In addition, the inhibition in test [19] is 15.7%; in test [20] it was -0.77%.
Regarding `CCn1c(-c2nonc2N)nc2cncc(C(=O)N3CCNCC3)c21`, the inhibition came out at 7.73% in [1]; 3.36% in test [2]; 3.77% in test [3]; 2.94% in test [4]; 3.87% in test [5]; 38.2% in test [6]. The inhibition is 2.97% in test [7]; 9.03% in test [8]; 10.6% in test [9]; 1.53% in test [10]; 0.82% in [11]; 5.22% in test [12]. The inhibition in test [13] was 4.85%; in [14], 7.76%; in [15], 5.74%; in [16] it was 11.8%; in test [17], 7.87%; in test [18] it was 12.3%. Also, the inhibition in [19] was found to be 7.38%; in [20], 4.67%.
As for `O=C1NC(=O)C(c2cccc(Cl)c2)=C1Nc1ccc(O)c(Cl)c1`, the inhibition in [1] is -8.35%; in [2], 2.73%; in test [3], -5.14%; in [4], 1.15%; in test [5] it was -0.03%; in test [6], 0.29%. For the same compound, the inhibition was -5.89% in test [7]; 5.49% in test [8]; 6.06% in test [9]; 3.79% in test [10]; 5.56% in [11]; 0.55% in [12]. Besides, the inhibition in [13] was 1.14%; in test [14], -2.65%; in test [15], 6.97%; in test [16], 3.82%; in test [17] it was 32.5%; in [18], 4.37%. The inhibition was 21.3% in test [19] and -2.1% in test [20].
In the case of `NS(=O)(=O)c1cccc(-c2ccc3c(NC(=O)C4CC4)n[nH]c3c2)c1`, the inhibition in [1] is -0.57%; in test [2] it was -3.25%; in test [3] it was -3.05%; in [4] it was -1.93%; in test [5], -1.01%; in test [6], -3.46%. Besides, the inhibition is -5.29% in [7]; -3.96% in test [8]; -3.93% in [9]; 1.7% in [10]; 3.76% in [11]; -3.2% in test [12]. For the same compound, the inhibition in test [13] is -4%; in [14], 0.33%; in test [15], -2.92%; in [16] it was -1.77%; in [17] it was -1.15%; in [18], -0.12%. Further, the inhibition stood at 0.44% in test [19] and 0.21% in [20].
Turning to `O=C1Nc2ccc(C(=O)c3ccco3)cc2C1=Cc1cc(Cl)c(O)c(Cl)c1`, the inhibition in test [1] is 15%; in [2] it was 4.56%; in test [3], 5.53%; in test [4] it was 3.11%; in [5], 2.52%; in [6] it was 0.77%. In addition, the inhibition in test [7] stood at 4.54%; in test [8] it was 12.2%; in [9] it was 15.8%; in test [10], 2.31%; in test [11] it was 11.5%; in [12], 1.95%. In addition, the inhibition in test [13] was determined as 2.89%; in test [14], 3.35%; in test [15], 8.23%; in test [16] it was 6.09%; in [17] it was 25.8%; in test [18] it was 9.26%. Also, the results for the inhibition in [19] and in test [20] were 19.1% and 2.69%, respectively.
For `CNC(=O)c1cncc(/C=C/c2c(Cl)cccc2Cl)c1`, the inhibition in [1] was 29.2%; in test [2], -2.12%; in test [3], 2.92%; in [4], 2.4%; in [5], 74.1%; in test [6] it was 3.2%. Further, the inhibition in [7] is 3.13%; in test [8] it was -0.22%; in test [9], 8.83%; in [10] it was 0.6%; in test [11], 5.39%; in test [12], 2.89%. Also, the inhibition was 4.62% in test [13]; 1.94% in test [14]; -1.56% in test [15]; 3.82% in [16]; 7.15% in test [17]; 5.62% in test [18]. For the same compound, the inhibition in test [19] turned out to be 1.39%; in [20] it was 1.14%.
With `NC(=O)c1cccc(Nc2nccc(Nc3cccc4[nH]ncc34)n2)c1`, the inhibition is 77.8% in [1]; -3.41% in [2]; 4.33% in [3]; 22.2% in [4]; 72.1% in [5]; -4.62% in test [6]. The inhibition was 2.08% in test [7]; -6.41% in [8]; -1.88% in test [9]; 3.13% in [10]; 21.9% in test [11]; -2.33% in test [12]. Besides, the inhibition in test [13] was 10.9%; in [14], -5.24%; in [15] it was 9.11%; in test [16], -1.94%; in [17], 13.1%; in test [18], -3.38%. Besides, the inhibition was 4.68% in [19] and 1.28% in test [20].
